From PubChem BioAssay (EPA / NIEHS) come the findings set out here.

Activity calls are given as the source filed them. How the source made its calls: active means hit-call score of the fitted dose curve at least 0.9, where 1 is the maximum; inactive means score below 0.9.

Holding throughout (settings): mRNA level, 48 h; actives raise or lower the signal
Read-out in experiment [1]: Glutathione S-transferase M3 (GSTM3), GSTM3 (gene 2947)
Description: LTEA_HepaRG_GSTM3: Life Technologies and Expression Analysis (LTEA) Assay for Glutathione S-transferase M3 (GSTM3) using HepaRG (AID 2283501). The method in brief:
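qRT-PCR read-out of GSTM3 transcript, normalized to three housekeeping genes, from human HepaRG cells after 48 h chemical exposure. Eight-point half-log series, top 100 uM, 0.5% DMSO vehicle; gain or loss fitted relative to DMSO baseline.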

Read-out in experiment [2]: Heat shock 70 kDa protein 1 (HSPA1A), gene 3303
The experiment is described as follows: LTEA_HepaRG_HSPA1A: Life Technologies and Expression Analysis (LTEA) Assay for Heat shock 70 kDa protein 1 (HSPA1A) using HepaRG (AID 2283502). The method in brief: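 HSPA1A expression measured by qRT-PCR with ACTB/GAPDH/POLR2A normalization; curves fitted in both directions relative to DMSO vehicle. Exposure: 48 h in HepaRG cells, duplicate 8-point half-log series from 100 uM, 0.5% DMSO, serum-free induction medium.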

Read-out in experiment [3]: Hypoxia-inducible factor 1-alpha (Homo sapiens) (UniProt Q16665)
Description: LTEA_HepaRG_HIF1A: Life Technologies and Expression Analysis (LTEA) Assay for Hypoxia-inducible factor 1 (HIF1A) Trancription factor using HepaRG (AID 2283503). Put shortly:
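HIF1A transcript level read by qRT-PCR (ACTB, GAPDH, POLR2A normalization) after 48 h chemical exposure of HepaRG cultures. Eight half-log concentrations, top 100 uM, 0.5% DMSO vehicle, duplicates; bidirectional curve fit against DMSO baseline.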

Read-out in experiment [4]: 3-Hydroxy-3-Methylglutaryl-CoA Synthase 2 (HMGCS2), HMGCS2 (gene 3158)
The experiment is described as follows: LTEA_HepaRG_HMGCS2: Life Technologies and Expression Analysis (LTEA) Assay for 3-Hydroxy-3-Methylglutaryl-CoA Synthase 2 (HMGCS2) using HepaRG (AID 2283504). Put shortly:
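qRT-PCR read-out of HMGCS2 transcript, normalised to three housekeeping genes, in HepaRG cells after 48 h chemical exposure. Eight-point curves from 100 uM, half-log dilutions, 0.5% DMSO vehicle; gain or loss fitted relative to DMSO baseline.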

Read-out in experiment [5]: Insulin Like Growth Factor 1 (IGF1), IGF1 (gene 3479)
Description: LTEA_HepaRG_IGF1: Life Technologies and Expression Analysis (LTEA) Assay for Insulin Like Growth Factor 1 (IGF1) using HepaRG (AID 2283506). The method in brief:
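Expression measured by TaqMan qRT-PCR on a Fluidigm array, with three housekeeping genes for normalisation, after 48 h treatment of HepaRG cells. Top concentration 100 uM with half-log steps, 0.5% DMSO vehicle, bidirectional fit.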

Read-out in experiment [6]: Intercellular Adhesion Molecule 1 (ICAM1), ICAM1 (gene 3383)
The experiment is described as follows: LTEA_HepaRG_ICAM1: Life Technologies and Expression Analysis (LTEA) Assay for Intercellular Adhesion Molecule 1 (ICAM1) using HepaRG (AID 2283507). Put shortly:
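HepaRG, 48 h exposure, 8-pt half-log series from 100 uM, 0.5% DMSO vehicle, duplicates. Readout: TaqMan qRT-PCR mRNA, housekeeping-normalized (ACTB/GAPDH/POLR2A). Bidirectional curve fit vs DMSO baseline.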

Read-out in experiment [7]: Insulin-like growth factor-binding protein 1 (IGFBP1), IGFBP1 (gene 3484)
Description: LTEA_HepaRG_IGFBP1: Life Technologies and Expression Analysis (LTEA) Assay for Insulin-like growth factor-binding protein 1 (IGFBP1) using HepaRG (AID 2283508). Put shortly:
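qRT-PCR mRNA read-out (TaqMan, Fluidigm array), normalised to three housekeeping genes; HepaRG cells, 48 h exposure, 8-pt half-log series from 100 uM, 0.5% DMSO vehicle; bidirectional curve fit vs DMSO baseline.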

Read-out in experiment [8]: Interleukin 6 (IL6), IL6 (gene 3569)
The experiment is described as follows: LTEA_HepaRG_IL6: Life Technologies and Expression Analysis (LTEA) Assay for Interleukin 6 (IL6) using HepaRG (AID 2283509). The method in brief: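 Changes in IL6 mRNA, up or down relative to 0.5% DMSO controls, were derived from concentration-response curves in human HepaRG cells treated for 48 h at up to 100 uM, with ACTB, GAPDH and POLR2A as normalizers.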

Read-out in experiment [9]: Interleukin 6 Receptor (IL6R), IL6R (gene 3570)
Description: LTEA_HepaRG_IL6R: Life Technologies and Expression Analysis (LTEA) Assay for Interleukin 6 Receptor (IL6R) using HepaRG (AID 2283510). Put shortly: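 IL6R transcript level by qRT-PCR after 48 h chemical exposure (8-point, half-log, max 100 uM, 0.5% DMSO vehicle) of HepaRG cells in serum-free induction medium. Normalized to three housekeeping genes; curves fitted in both directions relative to DMSO.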

Read-out in experiment [10]: Potassium channel subfamily K member 1 (KCNK1), KCNK1 (gene 3775)
Description: LTEA_HepaRG_KCNK1: Life Technologies and Expression Analysis (LTEA) Assay for Potassium channel subfamily K member 1 (KCNK1) using HepaRG (AID 2283511). Put shortly:
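Human HepaRG cultures receive test chemicals for 48 h in 0.5% DMSO, top concentration 100 uM with half-log dilutions. Induction or suppression of KCNK1 mRNA relative to DMSO is derived by bidirectional fitting of qRT-PCR data.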

Read-out in experiment [11]: Keratin 19 (KRT19), KRT19 (gene 3880)
Description: LTEA_HepaRG_KRT19: Life Technologies and Expression Analysis (LTEA) Assay for Keratin 19 (KRT19) using HepaRG (AID 2283512). Put shortly:
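HepaRG, 48 h chemical exposure, 8-pt half-log CRC from 100 uM, 0.5% DMSO vehicle, duplicates. Readout: TaqMan qRT-PCR of KRT19 mRNA, housekeeping-normalized (ACTB/GAPDH/POLR2A). Bidirectional fit vs DMSO baseline.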

Read-out in experiment [12]: JUN Transcription Factor, JUN (gene 3725)
Description: LTEA_HepaRG_JUN: Life Technologies and Expression Analysis (LTEA) Assay for JUN Transcription Factor using HepaRG (AID 2283513). The method in brief: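 mRNA measured by TaqMan qRT-PCR after 48 h chemical exposure of HepaRG cultures; normalization to three housekeeping genes. Duplicate eight-point half-log curves from 100 uM in 0.5% DMSO; gain or loss fitted against DMSO baseline.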

Read-out in experiment [13]: Lipoprotein lipase (LPL), LPL (gene 4023)
The experiment is described as follows: LTEA_HepaRG_LPL: Life Technologies and Expression Analysis (LTEA) Assay for Lipoprotein lipase (LPL) using HepaRG (AID 2283515). Put shortly: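 Concentration-response testing used half-log steps from 100 uM in 0.5% DMSO on human HepaRG cells, 48 h, duplicate wells. Phenobarbital 1 mM served as induction control; LPL mRNA was normalized to ACTB, GAPDH, POLR2A.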

Read-out in experiment [14]: MicroRNA 122 (MIR122), gene 406906
The experiment is described as follows: LTEA_HepaRG_MIR122: Life Technologies and Expression Analysis (LTEA) Assay for MicroRNA 122 (MIR122) using HepaRG (AID 2283516). Further: the transcript read is the microRNA miR-122. The method in brief: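 Expression measured by microfluidic qRT-PCR with three housekeeping genes for normalisation, after 48 h treatment of HepaRG cultures. Eight concentrations (top 100 uM, half-log steps, 0.5% DMSO vehicle) in duplicate; gain or loss fitted relative to vehicle.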

Read-out in experiment [15]: matrix metalloproteinase-10 (MMP10), MMP10 (gene 4319)
Description: LTEA_HepaRG_MMP10: Life Technologies and Expression Analysis (LTEA) Assay for matrix metalloproteinase-10 (MMP10) using HepaRG (AID 2283517). The method in brief: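 In differentiated HepaRG cultures kept in 0.5% DMSO, test chemicals act for 48 h over an eight-point range with a top dose of 100 uM. Expression is then quantified by TaqMan RT-PCR against ACTB, GAPDH and POLR2A.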

Read-out in a further experiment: MYC, MYC (gene 4609)
The experiment is described as follows: LTEA_HepaRG_MYC: Life Technologies and Expression Analysis (LTEA) Assay for MYC using HepaRG (AID 2283518). The method in brief:
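qRT-PCR read-out of MYC transcript (Fluidigm TaqMan, housekeeping-normalized) after 48 h chemical exposure of HepaRG cells; eight concentrations, top 100 uM, half-log steps. Bidirectional curve fitting against 0.5% DMSO vehicle baseline.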

Read-out in experiment [16]: matrix metalloproteinase-3 (MMP3), MMP3 (gene 4314)
The experiment is described as follows: LTEA_HepaRG_MMP3: Life Technologies and Expression Analysis (LTEA) Assay for matrix metalloproteinase-3 (MMP3) using HepaRG (AID 2283519). Put shortly:
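Human liver HepaRG cultures received chemicals (top concentration 100 uM, 0.5% DMSO) for 48 h in duplicate. MMP3 mRNA induction or loss was then assessed via TaqMan qRT-PCR with housekeeping-gene normalisation.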

Read-out in experiment [17]: Paternally Expressed 10 (PEG10), PEG10 (gene 23089)
Description: LTEA_HepaRG_PEG10: Life Technologies and Expression Analysis (LTEA) Assay for Paternally Expressed 10 (PEG10) using HepaRG (AID 2283520). The method in brief:
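PEG10 transcript measured by Fluidigm qRT-PCR, normalized to three housekeeping genes, in HepaRG cells treated 48 h (highest 100 uM, half-log steps, 0.5% DMSO vehicle). Cells plated 48 h before switching to serum-free induction medium.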

Read-out in the next experiment: HGF (gene 3082)
The experiment is described as follows: LTEA_HepaRG_HGF: Life Technologies and Expression Analysis (LTEA) Assay for Hepatocyte Growth Facto (HGF) using HepaRG (AID 2283505). Put shortly:
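HepaRG, 48 h dosing, 8-pt half-log series from 100 uM in 0.5% DMSO, duplicates. Readout: TaqMan qRT-PCR of HGF mRNA, housekeeping-normalized; bidirectional curve fit vs DMSO baseline.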

Hypoxia-inducible factor 1-alpha (Homo sapiens), sequence (Q16665 whole entry, looked up): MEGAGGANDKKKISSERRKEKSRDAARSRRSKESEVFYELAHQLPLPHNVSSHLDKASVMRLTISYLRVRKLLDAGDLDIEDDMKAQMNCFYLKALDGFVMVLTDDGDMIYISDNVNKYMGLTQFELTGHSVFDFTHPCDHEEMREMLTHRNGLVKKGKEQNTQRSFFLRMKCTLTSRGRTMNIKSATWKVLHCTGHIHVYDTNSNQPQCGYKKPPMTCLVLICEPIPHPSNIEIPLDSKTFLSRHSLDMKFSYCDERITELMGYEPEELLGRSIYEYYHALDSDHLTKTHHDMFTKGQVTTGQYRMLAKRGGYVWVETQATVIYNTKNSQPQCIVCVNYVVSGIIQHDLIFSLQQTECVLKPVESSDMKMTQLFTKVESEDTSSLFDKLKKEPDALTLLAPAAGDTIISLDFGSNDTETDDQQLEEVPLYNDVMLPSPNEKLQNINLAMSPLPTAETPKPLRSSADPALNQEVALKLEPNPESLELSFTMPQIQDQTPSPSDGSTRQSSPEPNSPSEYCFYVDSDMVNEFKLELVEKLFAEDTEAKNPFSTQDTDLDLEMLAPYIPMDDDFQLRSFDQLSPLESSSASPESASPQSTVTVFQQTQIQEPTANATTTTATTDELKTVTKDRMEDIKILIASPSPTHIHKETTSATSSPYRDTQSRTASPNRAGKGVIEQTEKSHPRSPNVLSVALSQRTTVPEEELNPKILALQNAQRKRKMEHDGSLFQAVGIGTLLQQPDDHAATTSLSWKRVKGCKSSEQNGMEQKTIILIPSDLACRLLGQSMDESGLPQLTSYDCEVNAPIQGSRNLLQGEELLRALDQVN

`CC(C)(C)c1ccc(O)cc1`: the compound was called inactive in experiment [1], in experiment [2], in experiment [3], in experiment [4], in experiment [5] and in experiment [6]. In addition, the call in experiment [7], in experiment [8], in [9], in [10], in [11] and in experiment [12] was inactive. In addition, the outcome in [13] is “inactive”; in experiment [15], “inactive”; with MYC, MYC (gene 4609) it was “inactive”; in experiment [16], “inactive”; in [17], “inactive”. The AC50 (in general, the concentration giving half of the maximal activity seen) in experiment [14] was 0.197 µM (active).

`CC(C)(C)OOC(C)(C)C`: the result (in [1]; in [2]; in experiment [3]; in experiment [4]; in the experiment with HGF (gene 3082); in experiment [5]) was inactive. The result in [6], in experiment [7], in experiment [8], in [9], in experiment [10] and in experiment [11] was inactive. The outcome in experiment [12] was “inactive”; in experiment [14], “inactive”; in [15], “inactive”; with MYC, MYC (gene 4609), “inactive”; in experiment [16], “inactive”; in experiment [17] it was “inactive”.

For the compound `Nc1ccc2ccccc2c1`, the result (in experiment [1]; in experiment [2]; in experiment [3]; in experiment [4]; in the experiment with HGF (gene 3082); in experiment [5]) was inactive. Also, the compound was called inactive in experiment [6], in experiment [7], in experiment [8], in experiment [9], in experiment [10] and in [12]. The outcome in experiment [14], in experiment [15], in [16] and in [17] was inactive. For the same compound, the AC50 in [11] was 5.98 µM (active); in the experiment with MYC, MYC (gene 4609), 50 µM (active).

For the compound `COCCOCCO`, the call (in experiment [1]; in experiment [2]; in [3]; in experiment [4]; in the experiment with HGF (gene 3082); in experiment [5]) was inactive. For the same compound, the compound was classed as inactive in experiment [6], in experiment [7], in experiment [8], in experiment [9], in [10] and in [11]. The outcome in [12] is “inactive”; in experiment [14] it was “inactive”; in experiment [15], “inactive”; with MYC, MYC (gene 4609) it was “inactive”; in experiment [16], “inactive”; in [17], “inactive”.

In the case of `CCOP(=S)(OCC)SCSCC`, the result (in [1]; in [2]; in [3]; in experiment [4]; in the experiment with HGF (gene 3082); in experiment [5]) was inactive. The compound was called inactive in experiment [6], in [7], in [8], in experiment [9], in experiment [10] and in experiment [11]. Also, the outcome in [12] was “inactive”; in experiment [14], “inactive”; in experiment [15], “inactive”; with MYC, MYC (gene 4609), “inactive”; in experiment [16], “inactive”; in [17] it was “inactive”.
